Reference: the supplement of paper PMC12645437, “Orthogonal IMiD-Degron Pairs Induce Selective Protein Degradation in Cells” (ACS Chemical Biology, 2025)
Whole data set: some 8,300 sequences, median “log2 fold change of degron read counts, EGFP-low vs EGFP+ sorted cells (limma voom), compound-induced degradation” near -1.1, cut for the highest 2% near 3.2. Many of the other results were omitted from the sample, so the highest values are more common in it than they were.

T1: CRBN, Q96SW2
T1 chain: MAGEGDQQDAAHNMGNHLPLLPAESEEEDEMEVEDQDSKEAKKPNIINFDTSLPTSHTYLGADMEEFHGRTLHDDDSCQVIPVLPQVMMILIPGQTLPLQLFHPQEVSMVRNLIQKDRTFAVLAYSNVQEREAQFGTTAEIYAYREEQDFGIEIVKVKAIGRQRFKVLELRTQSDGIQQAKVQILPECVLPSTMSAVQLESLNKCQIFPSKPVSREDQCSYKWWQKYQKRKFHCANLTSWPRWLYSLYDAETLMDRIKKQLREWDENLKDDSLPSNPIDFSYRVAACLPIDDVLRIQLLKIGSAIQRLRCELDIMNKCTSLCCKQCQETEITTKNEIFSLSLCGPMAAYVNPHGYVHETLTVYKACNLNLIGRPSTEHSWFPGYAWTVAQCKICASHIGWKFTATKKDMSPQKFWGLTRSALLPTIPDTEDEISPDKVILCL


Molecular target: T1, CRBN, Q96SW2
Experiment: log2 fold change of degron read counts, EGFP-low vs EGFP+ sorted cells (limma voom), compound-induced degradation; higher = more compound-induced degradation of the degron-EGFP fusion; degrons are variants of IKZF1/3 zinc finger 2; compound dose not given here
Conditions: Jurkat, 18 h
[1] = compound: compound 19 (5-tert-butyl-thalidomide)
[2] = compound: compound 22 (5-morpholino-thalidomide)
[3] = compound: compound 33 (diphenyl IMiD analogue)
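Note: pooled lentiviral library of zinc finger degron-EGFP fusions in mCherry-positive Jurkat cells, FACS-sorted after compound exposure, with degron abundance counted by next-generation sequencing.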

Sequence	log2 fold change of degron read counts [1]	log2 fold change of degron read counts [2]	log2 fold change of degron read counts [3]	log2 fold change of degron read counts (compound: thalidomide)
FFCEICGHRFTQKGNLLRHIKL [46F_47F_49E_50I_52G_53H_54R_55F_67L_, Q9UKT9]	-1.06	-1.44	-1.47	-1.72
FDCPICGAVFTQKGNLLRHIKL [46F_47D_49P_50I_52G_53A_54V_55F_67L_, Q9UKT9]	0.604	0.176	1.99	1.81
FFCEVCGAPFTQKGNLLRHIKL [46F_47F_49E_50V_52G_53A_54P_55F_67L_, Q9UKT9]	4	3.18	1.98	1.73
FACEVCGAPFTQKGNLLRHIKL [46F_47A_49E_50V_52G_53A_54P_55F_67L_, Q9UKT9]	3.19	1.62	-0.375	0.871
FFCEVCGADFTQKGNLLRHIKL [46F_47F_49E_50V_52G_53A_54D_55F_67L_, Q9UKT9]	-0.0497	0.23	-0.854	-0.804
FHCEVCGAPFTQKGNLLRHIKL [46F_47H_49E_50V_52G_53A_54P_55F_67L_, Q9UKT9]	3.54	3.17	2.03	1.38
FCCNVCGAPFTQKGNLLRHIKL [46F_47C_49N_50V_52G_53A_54P_55F_67L_, Q9UKT9]	1.3	0.686	-0.00676	0.263
FTCNVCGAPFTQKGNLLRHIKL [46F_47T_49N_50V_52G_53A_54P_55F_67L_, Q9UKT9]	0.145	1.49	0.972	1.51
FSCEVCGAPFTQKGNLLRHIKL [46F_47S_49E_50V_52G_53A_54P_55F_67L_, Q9UKT9]	2.89	2.01	0.358	1.1
FNCEVCGAPFTQKGNLLRHIKL [46F_47N_49E_50V_52G_53A_54P_55F_67L_, Q9UKT9]	2.7	1.8	0.0261	0.847
FICEVCGAPFTQKGNLLRHIKL [46F_47I_49E_50V_52G_53A_54P_55F_67L_, Q9UKT9]	2.03	3.48	2.78	3.17
FTCEVCGAPFTQKGNLLRHIKL [46F_47T_49E_50V_52G_53A_54P_55F_67L_, Q9UKT9]	2.16	3.25	1.81	2.71
FDCEVCGAPFTQKGNLLRHIKL [46F_47D_49E_50V_52G_53A_54P_55F_67L_, Q9UKT9]	0.668	-1.2	-1.15	-0.746
FMCDVCGACFTQKGNLLRHIKL [46F_47M_49D_50V_52G_53A_54C_55F_67L_, Q9UKT9]	-1.81	-1.41	0.979	-1.1
FICNQCGAEFTQKGNLLRHIKL [46F_47I_49N_50Q_52G_53A_54E_55F_67L_, Q9UKT9]	-3.37	-3.09	-2.19	-1.75
FHCEICGAWFTQKGNLLRHIKL [46F_47H_49E_50I_52G_53A_54W_55F_67L_, Q9UKT9]	-0.982	-1.57	-0.784	-2.02
FYCEVCGAPFTQKGNLLRHIKL [46F_47Y_49E_50V_52G_53A_54P_55F_67L_, Q9UKT9]	3.69	3.45	2.63	1.63
FCCEVCGAPFTQKGNLLRHIKL [46F_47C_49E_50V_52G_53A_54P_55F_67L_, Q9UKT9]	3.23	2.09	0.726	1.26
FRCEVCGADFTQKGNLLRHIKL [46F_47R_49E_50V_52G_53A_54D_55F_67L_, Q9UKT9]	-1.68	-1.6	1.33	0.331
FWCEVCGAPFTQKGNLLRHIKL [46F_47W_49E_50V_52G_53A_54P_55F_67L_, Q9UKT9]	3.08	2.92	1.89	1.01
FLCEVCGAPFTQKGNLLRHIKL [46F_47L_49E_50V_52G_53A_54P_55F_67L_, Q9UKT9]	2.39	2.45	2.33	2.97
FQCEVCGAPFTQKGNLLRHIKL [46F_47Q_49E_50V_52G_53A_54P_55F_67L_, Q9UKT9]	3.05	3.49	1.41	3.53
FVCEVCGAPFTQKGNLLRHIKL [46F_47V_49E_50V_52G_53A_54P_55F_67L_, Q9UKT9]	2.23	3.61	2.24	3.07
FGCEVCGAPFTQKGNLLRHIKL [46F_47G_49E_50V_52G_53A_54P_55F_67L_, Q9UKT9]	0.82	-0.556	-1.51	-1.08
FRCEVCGAPFTQKGNLLRHIKL [46F_47R_49E_50V_52G_53A_54P_55F_67L_, Q9UKT9]	3.45	3.6	3.39	3.62
FQCNQCGANFTQKGNLLRHIKL [46F_47Q_49N_50Q_52G_53A_54N_55F_67L_, Q9UKT9]	-2.24	-1.57	-1.76	-0.0144
FSCDQCGALFTQKGNLLRHIKL [46F_47S_49D_50Q_52G_53A_54L_55F_67L_, Q9UKT9]	-2.6	-3.3	-0.185	-3.02
FNCSVCGHNFTQKGNLLRHIKL [46F_47N_49S_50V_52G_53H_54N_55F_67L_, Q9UKT9]	-2.71	-4.15	-3.1	-2.83
